From PubChem
In the library only some 7.3% were active in any assay of this set; here they are far more common.
NPC1 prom act: activators of NPC1 promoter; Huh7 NPC1 promoter luciferase reporter, 24 h; Potency, µM (series often up to 9.22 µM), for inactives: at the highest dose activation, usual class: activators; 320,000 tested, 2.4% active; AID 485313; further: % of control where 0% means no effect; nearly all actives have a fitted effect of over 60% in size
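NPC1 promoter–luciferase Huh7 cells; 24 h compound; luminescence.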
FLuc counter: counter-screen for miR-21 project: firefly luciferase inhibitors or activators; purified FLuc, Km substrates, luminescence inhibition; AID 588342; 360,000 tested, 6.9% active; P08659; Potency, µM (highest dose often 57.5 µM), for the others: at the top dose activity change, negative = inhibition, most hits filed as inhibitors;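 further: plate controls were vehicle for no effect and reference inhibitor for full effect; nearly all actives have a fitted effect of over 55% in size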
Target sequence (P08659 whole entry, looked up): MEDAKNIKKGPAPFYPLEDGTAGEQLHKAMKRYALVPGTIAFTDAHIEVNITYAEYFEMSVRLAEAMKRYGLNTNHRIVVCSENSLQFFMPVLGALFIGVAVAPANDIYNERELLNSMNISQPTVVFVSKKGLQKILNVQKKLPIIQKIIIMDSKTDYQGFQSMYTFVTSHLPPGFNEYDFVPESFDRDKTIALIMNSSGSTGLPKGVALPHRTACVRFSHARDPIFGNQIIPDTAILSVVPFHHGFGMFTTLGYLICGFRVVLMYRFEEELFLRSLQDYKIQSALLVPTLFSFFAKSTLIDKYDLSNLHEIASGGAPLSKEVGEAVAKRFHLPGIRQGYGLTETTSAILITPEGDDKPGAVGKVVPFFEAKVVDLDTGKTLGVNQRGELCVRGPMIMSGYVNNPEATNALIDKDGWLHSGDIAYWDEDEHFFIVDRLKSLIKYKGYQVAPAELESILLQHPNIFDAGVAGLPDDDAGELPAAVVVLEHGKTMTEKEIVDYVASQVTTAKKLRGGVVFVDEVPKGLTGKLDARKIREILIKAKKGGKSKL
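Purified P. pyralis luciferase (10nM final) with 10uM D-luciferin and 10uM ATP (Km levels) in 50mM Tris acetate pH 7.5, 10mM Mg acetate, 0.01% Tween-20, 0.05% BSA; qHTS 6-point titration, ~60 µM downward; luminescence read.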
uPA surface inh: inhibitors of cell surface uPA generation; cell surface uPA generation assay, qHTS; Potency, µM (titrated, usually from 38.3 µM), for inactives: at the top dose activity change, negative = inhibition, hits mostly inhibitors; 330,000 tested, 0.31% active; AID 540303; active means well fitted inhibition curve with a large enough effect; inconclusive means small, poorly fitted or top-dose-only effect; inactive means no such curve, though single readings can be large or run the other way; tested in mouse RAW 264.7 cells; further: on the % scale 0 is the no-effect control and ±100 the full control effect; nearly all actives have a fitted effect of over 55% in size
SMN2 splice enh: increases expression of the SMN2 splice variant; HEK293 SMN2-luciferase splicing reporter, luminescence, 30-36 h; Potency, µM (highest dose often 46.1 µM), for inactives: top-dose activity change, positive = activation, usual class: activators; 210,000 tested, 2.8% active; further: % of control where 0% means no effect; nearly all actives have a fitted effect of over 55% in size
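HEK293 cells carry an SMN2 minigene-luciferase reporter in which exon 7 inclusion puts luciferase in frame. Cells were seeded at 2000 cells/well, attached for 10-12 hours, then exposed to compounds for 30-36 hours at 37C before ONE-Glo luminescence.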
Rab9 prom act: activators of Rab9 promoter | Huh7 Rab9 promoter-luciferase reporter, luminescence, 24 h | Potency, µM (highest dose often 9.22 µM), for inactives: at the top dose activation, negative = inhibition, most hits filed as activators | 320,000 tested, 2.8% active; further: % of control where 0% means no effect; nearly all actives have a fitted effect of over 60% in size
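Luciferase signal after 10 min detection reagent at ambient indicates Rab9 promoter upregulation; stably transfected Huh7 cells were treated 24 h with compound in DMSO at 37 °C, 5% CO2.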
ELG1 genotox: inducers of genotoxicity in HEK293T ELG1-luciferase cells | AID 504466 | 330,000 tested, 1.3% active | Potency, µM (highest dose often 46 µM), inactives show top-dose activity change, positive = activation, most hits filed as activators | HEK293T ELG1-luciferase reporter, luminescence, 16 h; further: % of control where 0% means no effect; nearly all actives have a fitted effect of over 60% in size
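HEK293T cells expressing luciferase-tagged ELG1 were treated with compound or DMSO for 16 hr at 37°C. Luciferase activity was then read after 30 min with ONE-Glo at room temperature; rising signal flags genetic stress.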
Numbers without * were called inactive; ? = inconclusive; . = not tested or not shown; [ ] = dose if it differs, or a comment. Unless noted, the call rests on the fitted dose curve; in most records, active means well fitted curve in the direction sought with a large enough effect; inconclusive means small, poorly fitted or top-dose-only effect, or another doubt; inactive means no such curve, though single readings can be large; an effect the other way counts as inactive or inconclusive. Potency means the concentration at half of the fitted maximal effect.

SMILES	NPC1 prom act	FLuc counter	uPA surface inh	SMN2 splice enh	Rab9 prom act	ELG1 genotox
CNc1c(NC(=O)c2cc(OC)cc(OC)c2)c(=O)oc2ccccc12	.	-0.9%	.	3.9%	.	.
CCN(CC)c1ccc2c(C)c(-c3ccc(N)cc3)c(=O)oc2c1	22.9%	23.9µM*	-0.5%	?	24.4%	5.9%
COc1ccc(/C(N)=N/OC(=O)c2ccc3c(c2)OCO3)cc1OC	?	3.01µM*	-20.6%	?	?	?
C/C(=N/NC(=O)c1ccc(Br)o1)c1cccs1	2.51µM*	16.9µM*	-7.8%	.	3.98µM*	9.2µM*
Cc1cccc(/C(N)=N/OC(=O)c2ccc(F)cc2)c1	1µM*	0.269µM*	-6.6%	?	1.58µM*	?
CC(C)(C)c1csc(N/N=C/c2cccnc2)n1	?	12µM*	4.7%	?	3.16µM*	?
O=C(Nc1nc(-c2ccccc2)cs1)C1CCCCN1S(=O)(=O)c1ccccc1 (stereo not drawn)	8.8%	-1.1%	?	-37.5%	1.0%	1.4%
COc1ccc(C2Nc3ccccc3C(=O)N2c2ccc(C)cc2)cc1Cn1nc(C)c([N+](=O)[O-])c1C (stereo not drawn)	?	-17.1%	-3.5%	.	?	?
C1CCN=C(Nc2nc3c(s2)CCCC3)CC1	?	?	-3.2%	10µM*	?	11.4%
CCCCn1c(=O)nc2n(-c3ccc(Cl)cc3)c3ccccc3cc-2c1=O	-1.2%	1.8%	0.5%	-15.3%	-9.5%	6.9%
N/C(=N\OC(=O)c1ccc(F)cc1)c1cccc([N+](=O)[O-])c1	?	0.239µM*	11.6%	.	?	?
COc1cc(N/N=C/c2ccccc2O)ncn1	?	15.1µM*	-6.3%	?	?	23.1µM*
CCCCCCC(=O)N1CCCC(c2nc(-c3cccc(OC)c3)no2)C1 (stereo not drawn)	-5.9%	-4.0%	-0.5%	.	-3.2%	-3.6%
Cc1ccc(SCCN2CCC(C)CCC2=O)cc1 (stereo not drawn)	3.98µM*	19µM*	-14.6%	.	?	?
CCC(=O)NCCc1nc2cc(NC(=O)c3cccc(Br)c3)ccc2n1C	.	21.3µM*	.	.	.	.
Cc1ccc(CNc2ncnc3c2c(-c2ccccc2)cn3-c2cccc(Cl)c2)cc1	.	3.8%	.	.	.	.
O=C(NC(=S)/C(=C1\CCCCCN1)[N+](=O)[O-])c1ccccc1	.	.	-9.9%	.	.	0.231µM*
COc1ccc(NC(=O)Nc2ccc(F)c(Cl)c2)cc1	3.55µM*	?	-9.4%	14.1µM*	2.82µM*	3.6%
Cc1nc(NCc2ccco2)c2c(C)c(C)sc2n1	-16.8%	0.5%	.	3.16µM*	-15.9%	-26.9%
Cn1cccc1/C=C1\SC(=S)N(CC(=O)O)C1=O	13.6%	?	15.1%	-6.1%	-3.0%	1.3%
O=C(CN1C(=O)NC2(CCOc3ccccc32)C1=O)c1ccc(Cl)s1 (stereo not drawn)	-0.4%	.	-7.1%	.	-6.9%	-1.1%
CC(C)OCCCNC(=O)CCCn1c(SCC(=O)c2ccc(F)cc2)nc2c(sc3ccccc32)c1=O	.	3.4%	.	-4.9%	.	.
O=C(NNC(=O)c1cc(-c2ccco2)nc2ccccc12)c1ccccc1	-1.6%	19µM*	1.0%	.	2.9%	-5.1%
Nc1nc(Cl)nc2c1ncn2[C@@H]1O[C@H](CO)[C@H](O)[C@H]1O	.	.	.	-6.1%	.	.
CCOC(=O)C1CCN(S(=O)(=O)c2cc3c4c(c2)CC(=O)N4CCC3)CC1	.	-2.8%	.	.	.	.
SMILES	NPC1 prom act	FLuc counter	uPA surface inh	SMN2 splice enh	Rab9 prom act	ELG1 genotox
CN(C)c1ccc(C(CNC(=O)Cc2ccc(Cl)cc2)N2CCOCC2)cc1 (stereo not drawn)	.	-3.1%	.	.	.	.
O=C(Nc1nccs1)c1ccc(Br)cc1	2.51µM*	9.53µM*	?	.	2.24µM*	?
CCCn1nc(NC(=O)c2cccs2)c2cc3ccc(C)cc3nc21	-2.3%	?	6.3%	.	-0.8%	-9.1%
CCOc1ccc(-n2nc3ccc(NC(=O)c4cccc(F)c4)cc3n2)cc1	.	5.5%	.	3.7%	.	.
Cc1ccc(C)c(Nc2nc3ccccc3[nH]2)c1	.	.	-3.0%	.	.	.
N/C(=N\OC(=O)c1ccccc1)c1ccn[nH]1	2.24µM*	6.75µM*	-15.0%	.	3.55µM*	10.3µM*
Cc1nc(SC(C)C(=O)Nc2ccccc2Cl)cc(-c2ccccc2)n1 (stereo not drawn)	.	-3.0%	.	.	.	.
CCOc1ccc(C2CC(=O)NC(NC(=O)c3cccc(Cl)c3)=N2)cc1 (stereo not drawn)	.	2.0%	.	.	.	.
COc1cc(OC)c(NC2(c3ccccc3)C(=O)c3ccccc3C2=O)cc1Cl	.	0.1%	.	.	.	.
CCC(=O)c1ccc(N2CCN(C(=O)c3ccccc3)CC2)c(F)c1	-1.6%	0.3%	-21.4%	.	-12.0%	-3.2%
COc1cc(NS(=O)(=O)c2c(C(=O)N3CCCCC3)c(C)n(C)c2C)cc(OC)c1OC	.	-0.3%	.	.	.	.
O=C(c1ccccc1)c1cc2ccc(O)cc2oc1=O	23.1%	19µM*	.	0.5%	13.7%	5.6%
O=C(Nc1ccc(F)cc1)c1ccc(-n2cnc3cccnc32)cc1	.	-1.9%	.	.	.	.
O=C(c1cnn(-c2cccc(F)c2)c1)c1ccccc1O	?	3.79µM*	-1.6%	.	-0.2%[1.84 µM]	?
O=C(NCCCN1CCCCC1)c1sc2ncccc2c1-n1cccc1	.	1.1%	.	.	.	.
COc1cccc(N2CCN(CC(=O)N3CCN(S(=O)(=O)c4ccc(Cl)cc4)CC3)CC2)c1	-6.2%	10.3%	-8.5%	.	-17.2%	-8.3%
CCn1c(CNC(=O)COc2ccc(C(C)C)cc2)nnc1SCC(=O)NC1CCCCC1C (stereo not drawn)	-4.3%	-21.0%	-2.6%	-39.1%	-5.0%	-5.2%
CCOc1ccccc1NC(=O)c1ccc2ccccc2c1	?	21.3µM*	-1.5%	.	?	-0.4%
Cc1ccc(C(=O)Nc2ccc3c(c2)C(=O)N(CC2CCCO2)C3=O)cc1 (stereo not drawn)	9.0%	4.78µM*	-3.5%	.	1.6%	-9.7%
O=C(O)c1ccc(-c2noc(-c3ccccc3Cl)n2)cc1	.	.	-26.7%	.	.	.
Cc1nc2cc(Nc3nnc(-c4ccccc4)c4ccccc34)ccc2n1C	3.55µM*	0.675µM*	?	.	?	?
Cc1cc2nn(-c3ccc(Cl)cc3)nc2cc1N	?	0.338µM*	6.1%	.	22.0%	?
CC(C)Sc1nc2ccc(Br)cc2[nH]1	23.3%	16.9µM*	-1.4%	.	?	?
COc1ccc(/C=C2\CCc3ccccc3C2=O)cc1O	-1.5%	0.338µM*	-14.1%	.	3.0%	3.66µM*
